From PubChem BioAssay
Compounds with a hit are over-represented: about 2.8% of the library has one in this group of screens.
PP1 inh – PP1-alpha (human) inhibition in PP5 counter-screen; P62136; purified PP1alpha, OMFP fluorescence; inhibition, % at 6.7 µM; 320,000 compounds, 0.9% hits; AID 2235;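 active = inhibition above the mean inhibition of all tested compounds plus 3 SD, computed separately for each screening campaign, cut at about 15% in these data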
PP5 primary – inhibitors of human protein phosphatase 5 (PP5); inhibition, % at 6.7 µM; 320,000 compounds, 0.18% hits; P53041; purified PP5c, OMFP substrate fluorescence;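 active = inhibition above the campaign's mean inhibition across all tested compounds plus 3 SD, cut at about 9.5% in these data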;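 note: 0% = DMSO only and 100% = 100 µM cantharidin control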
NR1D1 modulator – modulators of human Rev-erb alpha DNA binding; P20393; Rev-erbα–FITC-DNA binding, fluorescence polarization, 90 min; activity, % at 10 µM; 370,000 compounds, 0.79% hits; AID 1259318;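 active = activity above about 14%, limit read from the data; passing the limit was not always enough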;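 note: 0% = DMSO wells with 35 nM protein and 100% = DMSO wells with 750 nM protein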
Target sequence (P20393 whole entry, looked up): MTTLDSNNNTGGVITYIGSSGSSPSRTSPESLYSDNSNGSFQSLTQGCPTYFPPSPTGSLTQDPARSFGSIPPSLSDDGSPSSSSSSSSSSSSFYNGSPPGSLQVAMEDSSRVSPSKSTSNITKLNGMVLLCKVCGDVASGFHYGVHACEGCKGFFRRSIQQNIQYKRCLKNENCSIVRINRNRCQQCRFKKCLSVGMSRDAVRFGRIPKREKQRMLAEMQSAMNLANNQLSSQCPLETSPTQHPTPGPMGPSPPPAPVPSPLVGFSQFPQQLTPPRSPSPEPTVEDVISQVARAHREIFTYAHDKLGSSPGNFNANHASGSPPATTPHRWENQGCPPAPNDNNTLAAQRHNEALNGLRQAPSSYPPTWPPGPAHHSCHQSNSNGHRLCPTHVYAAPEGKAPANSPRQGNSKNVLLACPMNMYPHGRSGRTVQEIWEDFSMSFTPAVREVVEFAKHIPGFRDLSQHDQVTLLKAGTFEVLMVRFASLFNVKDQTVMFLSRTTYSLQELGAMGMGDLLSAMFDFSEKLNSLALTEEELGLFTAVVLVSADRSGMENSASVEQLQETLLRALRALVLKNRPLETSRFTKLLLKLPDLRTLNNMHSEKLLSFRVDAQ
KLK7 zymogen act – proKLK7 (human) activation, primary screen; purified proKLK7, EDANS-DABCYL substrate fluorescence; 100% is mature enzyme control, 0% vehicle; activation, % at 7 µM; 370,000 compounds, 0.9% hits; AID 652039;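 active = activation above the mean of all tested compounds plus 3 SD, computed per campaign excluding outliers beyond control limits, cut at about 13% in these data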
JMJD2C inh – inhibitors of human GASC-1 (JMJD2C) demethylase. GST-JMJD2C(1-420) H3K9me3 demethylation, DELFIA europium. inhibition, % at 2.35 µM. AID 2099. Q9H3R0. 330,000 compounds, 0.069% hits;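 active = more than half of a compound's replicate wells show inhibition beyond 50%, single wells judged on their own value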;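 note: signal counts dimethyl H3K9 product captured on neutravidin plate; 0% = median of DMSO wells and 100% = 0.3 times that DMSO median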
PG9 Ab binder – PG9 antibody binding by small molecule. TR-FRET gp120-PG9 antibody binding. 360,000 compounds, 0.43% hits. inhibition, % at 6.7 µM; in the data active = inhibition above about 8.5%
PP1 confirm – human PP1 phosphatase inhibition, confirmation; 1,900 compounds, 52% hits; inhibition, % at 6.7 µM; purified PP1alpha, OMFP substrate fluorescence; shares compounds with PP1 inh;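 active = mean PP1 inhibition above a set limit taken from the earlier primary screen, cut at about 15% in these data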
PP5 inh counter – PP5 phosphatase inhibition, counter-screen for PP1 inhibitors; shares compounds with PP1 inh; purified PP5c, OMFP fluorescence; inhibition, % at 6.7 µM; 1,900 compounds, 4% hits; AID 2360;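 active = mean PP5 inhibition over triplicate wells above about 9.5% taken from the earlier PP1 screen, limit read from the data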
Numbers without * were called inactive.

Screening COc1ccc(NC(=O)C2c3ccccc3OCC(=O)N2C2CC2)cc1 (stereo not drawn) returned NR1D1 modulator -1.3, KLK7 zymogen act -0.1 and PG9 Ab binder -0.8.
For CC(C)CCN=Cc1c(O)n(-c2ccccc2)c(=O)c2ccccc12 the results were PP1 inh -0.9, PP5 primary 0.9, NR1D1 modulator 2.4, KLK7 zymogen act 0.5, JMJD2C inh -9.0 and PG9 Ab binder -2.6.
Screening CN1CCN(S(=O)(=O)c2cccc(C(=O)Oc3ccc(Br)cc3F)c2)CC1 returned PP1 inh 34.1*, PP5 primary -0.8, NR1D1 modulator 0.2, KLK7 zymogen act -0.4, JMJD2C inh -13.8, PG9 Ab binder 0.9, PP1 confirm -1.9 and PP5 inh counter -3.6.
`CC(NC(=O)C1CC1)C(c1cccs1)N1CCN(c2ccccc2)CC1` (stereo not drawn) gave PP1 inh 46.6*, PP5 primary 0.0, NR1D1 modulator -5.8, KLK7 zymogen act 0.3, JMJD2C inh 19.2, PG9 Ab binder 0.8, PP1 confirm -3.3 and PP5 inh counter -5.1.
For O=C(Nc1ccccn1)c1cc(-c2cccnc2)nc2ccc(Br)cc12 the results were PP1 inh -2.6, PP5 primary 0.2, NR1D1 modulator 12.8, KLK7 zymogen act -0.8, JMJD2C inh 10.8 and PG9 Ab binder 5.2.
Screening CC(/C=C1\SC(=S)N(c2ccc(C(=O)O)cc2)C1=O)=C\c1ccccc1 returned PP1 inh 43.6*, PP5 primary 1.1, NR1D1 modulator -5.6, KLK7 zymogen act -0.1, JMJD2C inh 2.8, PG9 Ab binder 0.3, PP1 confirm 31.3* and PP5 inh counter -4.1.
COc1ccc(/C=N/Nc2cc(C)nc(-n3nc(C)cc3C)n2)c(OC)c1 was read as PP1 inh 36.9*, PP5 primary 2.2, NR1D1 modulator 0.8, KLK7 zymogen act -13.8, JMJD2C inh 6.7, PG9 Ab binder 1.2, PP1 confirm 47.7* and PP5 inh counter 1.3.
For CC(C)(C)c1ccc(NC(=O)COc2ccc(-n3ccnc3)cc2)cc1 the results were PP1 inh 18.4*, PP5 primary 2.3, NR1D1 modulator 5.7, KLK7 zymogen act 0.2, JMJD2C inh -0.4, PG9 Ab binder -1.1, PP1 confirm 3.8 and PP5 inh counter -0.8.
C#CCOCCOCCOCCNc1nc(N2CCN(C(=O)CCCCCCCCCCNC(=O)[C@H](CCCCN)n3cc(C)nn3)CC2)nc(N2CCN(C(=O)CCCCCCCCCCNC(=O)[C@@H]([C@H](C)CC)n3cc(CCCCCN)nn3)CC2)n1 was read as PP1 inh 60.5*, PP5 primary 4.6, PP1 confirm 28.5* and PP5 inh counter -0.9.
CCN(CC)CCCNc1oc(-c2ccc(OC)c(OC)c2)nc1C#N was read as PP1 inh -1.6, PP5 primary -1.4, NR1D1 modulator 3.1, KLK7 zymogen act 7.2, JMJD2C inh -9.5 and PG9 Ab binder 1.6.
`Cc1cc(N2CCN(CC(C)(C)O)C[C@H]2C)ccc1N1CCN(CC(C)(C)O)[C@H](C)C1` gave NR1D1 modulator -6.0, KLK7 zymogen act 0.6 and PG9 Ab binder -1.7.
COc1ccc(OC)c(C(=O)c2ccc(C(=O)Nc3ccccc3)cc2)c1 was read as PP1 inh -2.9, PP5 primary 3.1, NR1D1 modulator 2.9, KLK7 zymogen act 0.0, JMJD2C inh 3.1 and PG9 Ab binder -0.1.
Screening CCOC(=O)c1sc(NC(=O)c2ccc(S(=O)(=O)N(C)C)cc2)cc1C returned PP1 inh 1.4, PP5 primary 5.1, NR1D1 modulator 9.0, KLK7 zymogen act 1.5, JMJD2C inh -19.9 and PG9 Ab binder 1.4.
Screening Oc1c(CN2CCN(c3ccccn3)CC2)cc(Cl)c2cccnc12 returned PP1 inh 26.5*, PP5 primary 2.9, JMJD2C inh -25.9, PP1 confirm 29.6* and PP5 inh counter -4.6.
For C/C(N)=C(/C#N)C(=O)CSc1nc2ccccc2c(=O)n1-c1ccc(C)cc1 the results were PP1 inh -9.7, PP5 primary -3.0 and JMJD2C inh -5.4.
For O=C(COC(=O)c1ccccc1SCC(=O)N1CCCC1)NC1CCS(=O)(=O)C1 (stereo not drawn) the results were PP1 inh -2.8, PP5 primary -0.6, NR1D1 modulator 3.4, KLK7 zymogen act 0.3, JMJD2C inh 33.6 and PG9 Ab binder -1.1.
For CC(NC(=O)C=Cc1ccco1)C(=O)NC(Cc1ccccc1)C(N)=O (stereo not drawn) the results were NR1D1 modulator -3.2, KLK7 zymogen act 0.3 and PG9 Ab binder -0.1.
Screening O=C(CSc1ccc(Cl)cc1)Nc1ccc(N2CCN(C(=O)c3ccc(Cl)cc3)CC2)cc1 returned PP1 inh -2.3, PP5 primary 0.0, NR1D1 modulator 2.1, KLK7 zymogen act -0.4, JMJD2C inh -19.6 and PG9 Ab binder 0.5.
CCN(CC)CCCN1C(=O)C2=C(C1=O)C1N(C)c3ccccc3[C@@]13C[C@@H](CO)N(C(=O)CCC(=O)OC)C3=N2 (stereo partly drawn) was read as NR1D1 modulator 0.9 and KLK7 zymogen act 0.4.
Screening CCCCCN1CCCCC(NC(=O)Cc2ccccc2)C1=O (stereo not drawn) returned NR1D1 modulator 0.6 and KLK7 zymogen act 0.2.
For O=S1(=O)c2ccc(Br)cc2OC[C@H](Cc2ccccc2)N1Cc1cn(Cc2ccc(C(F)(F)F)cc2)nn1 the results were NR1D1 modulator -4.1 and KLK7 zymogen act 0.5.
Screening c1ccc2sc(-c3csc4c3CCNC4)nc2c1 returned NR1D1 modulator -3.0.
CCCOc1ccc(C2C3=C(Nc4nc(N)[nH]c(=O)c42)c2ccccc2C3=O)cc1 (stereo not drawn) was read as PP1 inh 18.9*, PP5 primary -0.6, NR1D1 modulator 1.0, KLK7 zymogen act 0.1, JMJD2C inh -7.4, PG9 Ab binder -0.1, PP1 confirm 16.5* and PP5 inh counter 3.1.
For COc1ccc(C(=O)CSc2nc(-c3ccccn3)nc(C)c2Cl)cc1 the results were PP1 inh 14.6, PP5 primary -0.8, NR1D1 modulator -8.3, KLK7 zymogen act -0.1, JMJD2C inh 21.7 and PG9 Ab binder -0.4.
Screening CCCn1c(=O)c(C(=O)NNC(=O)c2ccccc2[N+](=O)[O-])c(O)c2ccccc21 returned PP1 inh 19.9*, PP5 primary 3.5, NR1D1 modulator 2.9, KLK7 zymogen act -0.2, JMJD2C inh -10.6, PG9 Ab binder 1.1, PP1 confirm 18.3* and PP5 inh counter -5.0.
COc1ccc(-c2oc3ccccc3c2C#Cc2cncn2C)cc1 was read as PP1 inh 17.5*, PP5 primary 2.6, NR1D1 modulator 5.7, KLK7 zymogen act -27.9, JMJD2C inh -0.7, PG9 Ab binder -1.6, PP1 confirm 24.6* and PP5 inh counter -5.7.
For COc1ccc(CNC(=S)Nc2ccc(S(N)(=O)=O)cc2)cc1 the results were PP1 inh -3.9, PP5 primary 1.8, NR1D1 modulator -4.1, KLK7 zymogen act -0.8, JMJD2C inh 2.3 and PG9 Ab binder 0.3.
